Experimental data as given in PubChem BioAssay (NCATS).
Records with an inconclusive call do not appear. Active and inactive are the calls of the source. The call rests on the fitted dose curve; in most records, active means well fitted curve in the direction sought with a large enough effect; inconclusive means small, poorly fitted or top-dose-only effect, or another doubt; inactive means no such curve, though single readings can be large; an effect the other way counts as inactive or inconclusive.

Assay: qHTS assay for measurement of the activity of small molecule inhibitors on Zika virus induced Caspase-3 activity in human astrocytoma cells (AID 1224859); further: potency means the concentration at half of the fitted maximal effect;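 on activity change, negative = inhibition: plate controls were ZIKV-infected untreated cells for no effect and uninfected cells for full effect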
Details: SNB-19 ZIKV-induced caspase-3/7, luminescence, 6 h; series mostly up to 45.7 µM; activity change, negative = inhibition: at the top concentration
Summary of the method: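 Human SNB-19 astrocytoma cells in RPMI 1640 with 10% FBS receive compound one hour ahead of Zika virus at 2 FFU/cell. After 6 h infection, caspase-3/7 activity is detected by Caspase-Glo luminescence.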

SMILES	activity change, negative = inhibition	Potency
Cc1cc(O)c2ccccc2c1O	-5.72% (inactive)	–
COC(=O)C1=C(C)NC(C)=C(C(=O)OCC(C)=O)C1c1ccccc1[N+](=O)[O-] (configuration not stated)	-2.67% (inactive)	–
CCC1C(=O)OCC1Cc1cncn1C (configuration not stated)	–	inactive
Ic1ccc(N2CCN(Cc3c[nH]c4ncccc34)CC2)cc1	-6.39% (inactive)	–
COC(=O)c1nc(Cl)c(Cl)nc1N	64.7% (inactive)	–
CCCCC/C=C\CC(O)/C=C/c1cccc(CC(O)CCCCO)n1 (configuration not stated)	8.06% (inactive)	–
CNC(=O)[C@H]1O[C@@H](n2cnc3c(NCc4cccc(I)c4)ncnc32)[C@H](O)[C@@H]1O	31.2% (inactive)	–
COc1cc(NC(C)CCCN)c2ncccc2c1 (configuration not stated)	-25.8% (inactive)	–
CN(C)c1ccc(/C=C2\C(=O)Nc3ccccc32)cc1	–	10 µM (active)
C=CC(=O)c1ccc(CCCCCC)cc1	8.69% (inactive)	–
CCCC(=O)OC[C@@H](OC(=O)CCC)[C@@H](OC(=O)CCC)[C@H](Cn1c2nc(=O)[nH]c(=O)c-2nc2cc(C)c(C)cc21)OC(=O)CCC	-5.41% (inactive)	–
Cc1ccccc1CNc1ncnc2c1ncn2C1OC(CO)C(O)C1O (configuration not stated)	-0.228% (inactive)	–
CCCCCCCCCCCCCCCC(=O)OC(C)C	-9.46% (inactive)	–
O=C1NC(=O)/C(=C/c2ccc3nccnc3c2)S1	-21% (inactive)	–
CO[C@@]1(NC(=O)Cc2cccs2)C(=O)N2C(C(=O)O)=C(COC(N)=O)CS[C@@H]21	2.23% (inactive)	–
NCCNC(=O)c1ncsc1-c1cccc(F)c1	1.89% (inactive)	–
O=C1CN(/N=C/c2ccc([N+](=O)[O-])o2)C(=O)N1	-13% (inactive)	–
O=[N+]([O-])c1ccc(CSc2ncnc3c2ncn3[C@@H]2O[C@H](CO)[C@@H](O)[C@H]2O)cc1	-12% (inactive)	–
COc1ccccc1N1CCN(CCN(C(=O)c2ccc(I)cc2)c2ccccn2)CC1	5.5% (inactive)	–

SMILES	activity change, negative = inhibition	Potency
O=P(O)(O)C(Cl)(Cl)P(=O)(O)O	5.33% (inactive)	–
CN1CCc2cccc3c2C1Cc1ccc(O)c(O)c1-3 (configuration not stated)	-9.21% (inactive)	–
Nc1nc(Nc2ccccc2)nc2c1ncn2[C@@H]1O[C@H](CO)[C@@H](O)[C@H]1O	5.65% (inactive)	–
CNCC[C@H](Oc1ccc(C(F)(F)F)cc1)c1ccccc1	1.17% (inactive)	–
CC(C)OC(=O)c1cc(C(=O)OC(C)C)cc([N+](=O)[O-])c1	-3.07% [at 92.8 µM] (inactive)	–
CCOC(=O)N1CCN(/[N+]([O-])=N/Oc2ccc([N+](=O)[O-])cc2[N+](=O)[O-])CC1	-9.98% (inactive)	–
NC(=S)NCCC[C@H](N)C(=O)O	9.94% (inactive)	–
CC(C)Cc1ccc([C@H](C)C(=O)O)cc1	-32.2% (inactive)	–
OCC1O[C@H]([S-])[C@H](O)[C@@H](O)[C@@H]1O.[Au+] (some centres not stated)	-2.91% (inactive)	–
Nc1ccc([N+](=O)[O-])cc1O	-4.02% [at 92.8 µM] (inactive)	–
C=CC(C)=C[C@@]1(C)SC(=O)C(C)=C1O	2.27% (inactive)	–
Cc1ccc(S(=O)(=O)/C=C/C#N)cc1	4.58% (inactive)	–
NCCSSCCN	-1.95% (inactive)	–
Nc1ncnc2c1ncn2[C@@H]1O[C@H](COP(=O)(O)OP(=O)(O)OP(=O)(O)OP(=O)(O)OC[C@@H]2O[C@H](n3cnc4c(N)ncnc43)[C@@H](O)[C@H]2O)[C@@H](O)[C@H]1O	0.48% (inactive)	–
CCCCCC(O)c1cccc(OCc2ccc3ccccc3n2)c1 (configuration not stated)	-19.2% (inactive)	–
CCCn1c(=O)c2[nH]c(-c3ccc(OCC(=O)NCCN)cc3)nc2n(CCC)c1=O	20.9% (inactive)	–
Nc1ncnc2c1ncn2[C@@H]1O[C@H](COP(=O)(O)CP(=O)(O)OP(=O)(O)O)[C@@H](O)[C@H]1O	-3.02% (inactive)	–
COc1cc2c3cc1Oc1cc(ccc1O)C[C@@H]1c4c(cc(OC)c(O)c4Oc4ccc(cc4)C[C@@H]3N(C)CC2)CC[N+]1(C)C	-3.26% (inactive)	–

Assay: qHTS assay to identify small molecule inhibitors of chordoma cells - UCH-1 (AID 1259355); further: on the % scale 0 is the no-effect control and ±100 the full control effect; nearly all actives have a fitted effect of over 55% in size
Details: UCH-1 chordoma viability, CellTiter-Glo, 48 h, combination, with auranofin plus four topoisomerase inhibitors; series mostly up to 46.1 µM; activity, negative = inhibition: at the top concentration
Summary of the method: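 Luminescent ATP read-out (CellTiter-Glo, 30min at room temperature) measured viability of UCH-1 cells exposed for 48hr to test drugs at 15 concentrations, co-dosed with a five-agent combination of auranofin, camptothecin, doxorubicin, rubitecan and topotecan.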

SMILES	activity, negative = inhibition
Cc1cc(O)c2ccccc2c1O	-26.8% (inactive)
CCC1C(=O)OCC1Cc1cncn1C (configuration not stated)	-26.6% (inactive)
COc1cc(NC(C)CCCN)c2ncccc2c1 (configuration not stated)	2.61% [at 20.6 µM] (inactive)
CCCC(=O)OC[C@@H](OC(=O)CCC)[C@@H](OC(=O)CCC)[C@H](Cn1c2nc(=O)[nH]c(=O)c-2nc2cc(C)c(C)cc21)OC(=O)CCC	-21.2% (inactive)
Cc1ccccc1CNc1ncnc2c1ncn2C1OC(CO)C(O)C1O (configuration not stated)	5.45% (inactive)
CCCCCCCCCCCCCCCC(=O)OC(C)C	-22.9% (inactive)
O=C1CN(/N=C/c2ccc([N+](=O)[O-])o2)C(=O)N1	-6.02% (inactive)
COc1cc2c3cc1Oc1cc(ccc1O)C[C@@H]1c4c(cc(OC)c(O)c4Oc4ccc(cc4)C[C@@H]3N(C)CC2)CC[N+]1(C)C	-17.5% (inactive)

Assay: qHTS assay to identify small molecule inhibitors of chordoma cells - UCH-2 (AID 1259356); further: on the % scale 0 is the no-effect control and ±100 the full control effect
Details: UCH-2 chordoma viability, CellTiter-Glo ATP luminescence, 48 h; series mostly up to 46.1 µM; activity change, negative = inhibition: at the top concentration

SMILES	activity change, negative = inhibition
Cc1cc(O)c2ccccc2c1O	7.02% (inactive)
CCC1C(=O)OCC1Cc1cncn1C (configuration not stated)	-2.21% (inactive)
COc1cc(NC(C)CCCN)c2ncccc2c1 (configuration not stated)	0.425% [at 20.6 µM] (inactive)
CCCC(=O)OC[C@@H](OC(=O)CCC)[C@@H](OC(=O)CCC)[C@H](Cn1c2nc(=O)[nH]c(=O)c-2nc2cc(C)c(C)cc21)OC(=O)CCC	4.18% (inactive)
CCCCCCCCCCCCCCCC(=O)OC(C)C	2.3% (inactive)
O=C1CN(/N=C/c2ccc([N+](=O)[O-])o2)C(=O)N1	-2.13% (inactive)
COc1cc2c3cc1Oc1cc(ccc1O)C[C@@H]1c4c(cc(OC)c(O)c4Oc4ccc(cc4)C[C@@H]3N(C)CC2)CC[N+]1(C)C	7.8% (inactive)
